Most compounds without a hit are left out; they make up all but 3.8% or so of the library.
S2 tox: viability counter-screen for ATXN expression inhibitors. S2 cells (HEK-293 line with an ATXN2-luciferase reporter) viability, CellTiter-Fluor protease fluorescence, 24 h. Potency, µM (highest dose often 56.7 µM), usual class: cytotoxic. hit rate 0.49% among 400,000. AID 651635; further: nearly all actives have a fitted effect of over 40% in size
HT1080-NT tox: kills 2HG-producing HT-1080-NT fibrosarcoma cells; HT-1080-NT fibrosarcoma viability, CellTiter-Glo ATP luminescence, 48 h; AID 686970; hit rate 1.6% among 360,000; Potency, µM (highest dose often 46.1 µM), for inactives: at the top dose activity, negative = less viability, most hits filed as cytotoxic;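 further: NT is the 2HG producing partner of a matched IDH1 knockdown line; 0% = DMSO-treated cells and -100% = media-only wells without cells; nearly all actives have a fitted effect of over 55% in size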
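HT-1080-NT; 750 cells/well; 5% FBS RPMI; 48 h compound, 37 degrees C; CellTiter-Glo luminescence; curve fitting and curve-class assignment.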
HepG2 tox-1: HepG2 cytotoxicity, counter-screen for TGF-b inhibitors; HepG2 CAGA-GFP viability, ATP luminescence, 18 h; hit rate 0.76% among 410,000; Potency, µM (doses to about 46.1 µM), for inactives: at the highest dose activity change, negative = cytotoxicity, usual class: cytotoxic
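HepG2 CAGA-GFP cells (1000/well, DMEM with 1% FBS) received compound, then TGF-beta at 500 pg/mL final, and were incubated 18 hours at 37 degrees C. Viability was read by CellTiter-Glo luminescence. Media-only wells were set as complete cell-killing and DMSO as no toxicity.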
ATXN2 expr inh: ATXN2 expression inhibition; hit rate 0.72% among 360,000; HEK-293 ATXN2-luciferase reporter, luminescence, 24 h; Potency, µM (highest dose often 57 µM), for inactives: at the top dose activity change, negative = inhibition, most hits filed as inhibitors; AID 1745845; further: on the % scale 0 is the no-effect control and ±100 the full control effect; nearly all actives have a fitted effect of over 55% in size
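qHTS (up to 57 uM final) was run with 24 h compound exposure of reporter cells at 37 °C. Each well was multiplexed: SteadyGlo luminescence measured ATXN2-luciferase expression after a fluorogenic Gly-Phe-AFC viability readout (25 uM final).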
HT1080 IDH1KD tx: kills HT-1080 cells with IDH1 knockdown; HT-1080 IDH1 knockdown viability, ATP luminescence, 48 h; Potency, µM (series often up to 46.1 µM), without a hit: top-dose activity, negative = toxicity, usual class: cytotoxic; hit rate 2% among 360,000;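 further: 0% = DMSO wells and -100% = cell-free medium wells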
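Knockdown cells (IDH1KD HT-1080) received compounds 2 h after plating at 750 cells/well and were kept 48 h at 37 °C in 5% FBS RPMI. A CellTiter-Glo luminescence read gave % activity for curve fitting.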
TGFb inhibitor: blocks TGF-b signaling; Potency, µM (doses to about 46.1 µM), for inactives: at the highest dose activity, negative = inhibition, usual class: inhibitors; HepG2 CAGA-GFP TGF-b/SMAD3 reporter, GFP fluorescence, 18 h; TGF-beta stimulated, 500 pg/mL final; AID 588855; hit rate 1.2% among 410,000; further: on the % scale 0 is the no-effect control and ±100 the full control effect; nearly all actives have a fitted effect of over 65% in size
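Cell-based qHTS in HEPG2 carrying a CAGA-GFP Smad reporter; compounds added before 500 pg/mL final TGF-beta, 18 h incubation at 37 degrees C, GFP fluorescence quantified per cell by imaging cytometry.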
TGFb CAGA inh: confirmation of TGF-b signaling inhibitors in HepG2 reporter cells. hit rate 63% among 1,600. HepG2 CAGA-GFP TGF-b reporter, GFP fluorescence, 18 h; cells stimulated with TGF-beta, 500 pg/mL. shares compounds with TGFb inhibitor. Potency, µM (highest dose often 46.1 µM), inactives show at the top dose activity, negative = inhibition, most hits filed as inhibitors; further: on the % scale 0 is the no-effect control and ±100 the full control effect; nearly all actives have a fitted effect of over 65% in size
HepG2 tox-2: HepG2 cytotoxicity, TGF-b inhibitor counterscreen | shares compounds with TGFb inhibitor | HepG2 CAGA-GFP viability, ATP luminescence, 18 h; cells stimulated with TGF-beta, 500 pg/mL | Potency, µM (series often up to 46.1 µM), without a hit: at the highest dose activity, negative = cytotoxicity, actives largely listed as inhibitors | hit rate 27% among 1,600; further: on the % scale 0 is the no-effect control and ±100 the full control effect; nearly all actives have a fitted effect of over 70% in size
CCL64 TGFb inh: blocks TGF-b signaling in CCL64 reporter cells; hit rate 41% among 1,600; shares compounds with TGFb inhibitor; AID 720536; CCL64 CAGA-GFP reporter, TGF-b stimulated, GFP fluorescence, 18 h; Potency, µM (series often up to 46.1 µM), without a hit: at the top dose activity, negative = inhibition, actives largely listed as inhibitors; further: nearly all actives have a fitted effect of over 65% in size
TGFb COP inh: validation of TGF-b inhibitors in HepG2 COP promoter reporter; shares compounds with TGFb inhibitor; HepG2 COP-GFP TGF-b reporter, GFP fluorescence, 18 h; cells stimulated by added recombinant TGF-beta; Potency, µM (doses to about 46.1 µM), without a hit: at the top dose activity, negative = inhibition, most hits filed as inhibitors; hit rate 3% among 1,600; further: nearly all actives have a fitted effect of over 70% in size
The depositor's hits bear a star; i = inactive; ? = inconclusive; . = not tested or not shown. The call rests on the fitted dose curve; in most records, active means well fitted curve in the direction sought with a large enough effect; inconclusive means small, poorly fitted or top-dose-only effect, or another doubt; inactive means no such curve, though single readings can be large; an effect the other way counts as inactive or inconclusive. Potency means the concentration at half of the fitted maximal effect.

SMILES	S2 tox	HT1080-NT tox	HepG2 tox-1	ATXN2 expr inh	HT1080 IDH1KD tx	TGFb inhibitor	TGFb CAGA inh	HepG2 tox-2	CCL64 TGFb inh	TGFb COP inh
CCN(CC)S(=O)(=O)c1cccc(NC(=O)c2ccc(-n3nc(C)cc3C)cc2)c1	?	-5.7%	-1.5%	?	0.1%	7.94µM*	?	-17.9%	-0.9%	-9.1%
CCOC(=O)Cc1ccc(NC(=O)c2ccccc2Br)cc1	i	-1.1%	0.8%	.	3.3%	-7.2%	.	.	.	.
COC(=O)N/N=C/c1cn(CCOc2ccccc2)c2ccccc12	?	-9.2%	-6.0%	16.5%	-14.9%	?	7.31µM*	3.26µM*	-4.9%	19.2%
Nc1c2ccccc2nc2ccccc12	.	23.1µM*	12.2%	5.01µM*	13µM*	7.94µM*	9.2µM*	11.6µM*	13µM*	4.7%
Cc1ccccc1CN(CC(=O)Nc1cccc([N+](=O)[O-])c1)S(=O)(=O)c1ccc(Cl)cc1	?	?	-28.4%	-34.6%	-21.9%	11.2µM*	10.3µM*	?	2.31µM*	70.5%
C[C@H](CO)N1C[C@H](C)[C@@H](CN(C)Cc2ccccc2)Oc2c(NC(=O)c3ccncc3)cccc2C1=O	i	3.6%	-27.2%	-16.5%	5.8%	-14.0%	.	.	.	.
N=c1c2c(n(Cc3ccc([N+](=O)[O-])cc3)c3c1CCC3)CCCC2	i	3.0%	0.4%	-17.7%	-2.2%	-3.1%	.	.	.	.
O=C(Oc1c(Cl)cc(Cl)c2cccnc12)c1cccs1	?	20.6µM*	-2.7%	?	20.6µM*	3.55µM*	20.6µM*	?	?	5.1%
COc1cccc(OCc2cc(C3Nc4ccccc4C(=O)N3c3ccccc3)ccc2OC)c1 (stereo not given)	.	.	-1.9%	.	.	3.8%	.	.	.	.
Cc1cccc(NC(=O)CN2C(=O)C(c3ccc(F)cc3)=NC23CCCCCC3)c1C	.	.	-19.5%	.	.	.	.	.	.	.
O=C(CSc1nc(N2CCCCC2)nc(N2CCCCC2)n1)N1CCN(c2ccccc2)CC1	i	-13.1%	4.1%	-11.1%	-11.3%	6.31µM*	16.4µM*	-8.4%	?	4.2%
Cc1oc2c(c1C(=O)N1CCC(C)CC1)C(=O)c1ccccc1C2=O	17.8µM*	20.6µM*	5.01µM*	25.1µM*	23.1µM*	3.98µM*	3.66µM*	5.8µM*	11.6µM*	20.6µM*
COc1cccc(CN(C(=O)Cc2c[nH]c3ccccc23)C(C(=O)NC2CCCCC2)c2ccc(C)o2)c1 (stereo not given)	?	-21.4%	-10.9%	?	?	15.8µM*	25.9µM*	?	?	22.9%
COc1ccccc1NC(=O)c1cc2cc(Br)ccc2cc1O	i	?	-49.0%	.	?	5.62µM*	7.31µM*	8.2µM*	5.8µM*	68.4%
COc1ccccc1/C=C/c1nc(C#N)c(NCc2ccccc2)o1	.	.	-34.1%	.	.	.	.	.	.	.
CN(Cc1cccs1)c1nc(-c2cccnc2)nc2ccccc12	.	-5.2%	-8.3%	-24.3%	-3.2%	14.1µM*	25.9µM*	?	18.4µM*	39.6%
Cn1c(-c2ccccc2)c(CCO)c2ccccc21	i	-3.4%	-37.1%	-1.3%	-5.1%	-8.4%	.	.	.	.
C[C@H](CO)N1C[C@H](C)[C@@H](CN(C)Cc2ccc(Oc3ccccc3)cc2)Oc2c(NC(=O)c3ccncc3)cccc2C1=O	?	-23.1%	-0.3%	0.0%	-20.8%	14.1µM*	23.1µM*	?	?	37.3%
Oc1ccc(F)c2cccnc12	i	?	0.6%	-6.4%	0.0%	?	.	.	.	.
c1ccc(-c2nnc(-c3ccccn3)c(-c3ccccn3)n2)nc1	i	-24.3%	-2.5%	-10.2%	-23.6%	6.8%	.	.	.	.
CCOC(=O)c1ccccc1S(=O)(=O)N1CCN(c2nc(-c3cccs3)nc3ccccc23)CC1	.	15.1%	.	.	22.7%	.	.	.	.	.
CCN(CC)S(=O)(=O)c1cccc(NC(=O)CCSc2ccc(Cl)cc2)c1	i	-26.4%	6.8%	?	-25.3%	10µM*	20.6µM*	?	25.9µM*	25.9%
CCCCN(CC)C(=O)CSc1nc2n[nH]c(C)c2c(=N)n1-c1cccc(C)c1	?	-25.4%	-30.4%	.	-22.8%	7.08µM*	?	-18.1%	?	10.9%
Cc1ccc(-c2csc3ncnc(SCC(=O)Nc4nnc(C)s4)c23)cc1	i	10.5%	-1.6%	1.4%	5.2%	-0.6%	.	.	.	.
CCOC(=O)N1CCC(NC(=O)c2ccc3c(c2)N(Cc2cc(C)ccc2C)C(=O)c2ccccc2S3=O)CC1 (stereo not given)	i	.	-18.5%	-19.1%	.	?	.	.	.	.
O=C(CN1C(=O)CCSc2ccccc21)Nc1ccc(C(F)(F)F)cc1	i	.	-6.7%	-28.3%	.	-3.1%	.	.	.	.
O=CC(=O)c1ccc(Cl)cc1	.	.	-29.4%	.	.	-28.2%	.	.	.	.
COC(=O)c1cc2c([nH]c1=O)CC(c1ccccc1)CC2=O (stereo not given)	.	.	-17.7%	.	.	-12.8%	.	.	.	.
CCN(CC(O)Cn1c2ccccc2c2ccccc21)S(=O)(=O)c1ccc(C)cc1 (stereo not given)	i	-4.0%	-73.4%	-24.5%	-26.6%	10µM*	20.6µM*	?	?	58.8%
COc1ccccc1CN(Cc1nc2ccccc2c(=O)[nH]1)C(=O)Nc1ccc(C)cc1	i	-0.1%	-6.6%	46.3%	-23.0%	-7.1%	.	.	.	.

Source: PubChem
